Data on 107 sequences can be found in PubChem BioAssay AID1508600 (Functional Genomics Laboratory (NCATS/FGL), 2020).

Hit rate of the full screen: of about 53,000 sequences, about 3,700 (7%) were called active.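 The calls were made as follows: active = gene knockdowns whose robust z-score for IL-1 alpha signal is at least 2 or at most -2, so actives lie on both sides; inactive = the rest.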 Only a selection was taken, and actives are over-represented in it overall.

The nature of the test: Components of the Cytosolic LPS Sensing Pathway: Gene Identification via Genome-wide siRNA Screen. The conditions noted are these: RAW264.7 macrophages, IL-1a HTRF, actives lie on both sides, screened at 100 nM (by protocol), cells primed 5 h with Pam3CSK4 first. The source says: Non-canonical inflammasome activation by cytosolic LPS is a critical component of the host response to Gram-negative bacterial infection, however we lack a comprehensive understanding of the cellular processes that control this pathway. Here we describe a genome-wide siRNA screen to identify genes regulating the mouse macrophage IL-1 alpha response to cytosolic LPS.
RAW264.7 cells were maintained in complete DMEM media, comprising DMEM with 4.5 g/L glucose, 10% FBS (Gemini Bio-Products, West Sacramento, CA), 2 mM Glutamine (Lonza) and 20 mM HEPES (Lonza), hereafter complete DMEM.
The RNAi screen was conducted in 384-well format using the Ambion Silencer Mouse Genome siRNA Library (#4391425), which consists of three unique, nonoverlapping, nonpooled siRNAs for each of 17,000 gene targets. siRNA reagents ([…]) were stamped into 384-well white flat-bottom microplates (Corning, 3570) using a Velocity11 VPrep liquid handling system (Agilent) integrated into a BioCel robotic platform (Agilent) in columns 1-22, leaving columns 23-24 empty for negative (Ambion, Negative control #1) and positive (mouse Casp4) controls, respectively. The median value of each plate's negative control column was used to normalize sample wells, and the positive control was used to assess transfection efficiency and assay performance.
Lipofectamine RNAiMAX Transfection Reagent ([…]; Invitrogen) was added in […] serum-free, antibiotic-free media to plate wells using a Thermo Scientific Matrix WellMate and Microplate Stacker. Plates were incubated for 45 min at room temperature to allow for the sufficient formation of siRNA-lipid complexes. Cells were seeded at a density of 1x10^4 cells per well in 20 microL media containing 20% (vol/vol) FBS without antibiotics. The final concentration of siRNA in each well was 100 nM. Cells were cultured for 48h at 37 degrees C in 5% CO2 before addition of […] of TLR ligand Pam3CSK4 for 5 hours. The medium was then removed, replaced with […] growth media and cell were transfected with […] of LipidA and TransIT-TKO (Mirus) for 24 hour. At the end of the LipidA treatment, […] of supernatant was transferred to a 384 Greiner Bio-one non-binding low volume plate and […] of IL-1a HTRF reagent (Cisbio, 62MIL1APEH) was added and incubated at room temperature overnight. The plates were read on an EnVision plate reader (PerkinElmer). Cell viability was measured by adding 20ul Cell Titer Glo to the original plate and running a luminescence read on the EnVision. The quantified IL-1a signal for each siRNA gene-targeted well was divided by the median of the negative control wells and multiplied by 100 to achieve a negative control normalized value for each well/siRNA. This normalized value was then used to generate a robust z-score by first taking the log of each value and then by subtracting the median and dividing by the […].
As to GGGUAUGACAACAAACUUCTT against Gabrg2, the z-score was -0.422 (inactive).

For GCUCGAUAUUUUGAAGUCCTT against Cntd1, the z-score is 0.693 (inactive).

Regarding GGACGAAUUUCUUACAGUATT against Mterf4, the z-score was 2.2 (active).

For CCUAUGUAACACAAACAUUTT against Orc5, the z-score was 0.721 (inactive).

Consider “GGGUGUGAAGUCAUGGUAUTT against Trmt9b”, for which the z-score is 0.503 (inactive).

On to GGACAUGAACCUCUUCAAATT against Fads2, for which the z-score is 0.632 (inactive).

For the sequence GGUUAUUUGGAAGUGCUACTT against Esx1, the z-score is 2.81 (active).

For the sequence GCAGAAAAGGUCUACGUGCTT against Azgp1, the z-score is 1.8 (inactive).

For the sequence GCAAGCUAGAGAAAAUCAGTT against Serpinb3b, the z-score is -0.231 (inactive).

For GGCUGCACACAAUAUGAACTT against Mrm2, the z-score is 0.134 (inactive).

As to GCGAGUGACACAUCUUCUCTT against Klhl7, the z-score was 0.467 (inactive).

As to CCACCCUGAUUUAAGAAGGTT against Ndufs3, the z-score is 2.53 (active).

In the case of GGAACAAGUGUCUGACAGUTT against Emc3, the z-score is 1.82 (inactive).

With GCAUGCUGACACUUACUUUTT against Olfr878, the z-score was -0.872 (inactive).

As to CUUUUACACCAUCAUGACGTT against Mrgpra5, the z-score was -2.06 (active).

On to GGUUAUCCAACCUAGAAUATT against Tmlhe, for which the z-score was 0.74 (inactive).

With GGAUUAUGAUUUGCCUGAUTT against 4932414N04Rik, the z-score is 1.05 (inactive).

Consider GGAGUGACAAAAAUGUCGGTT against Snx13, for which the z-score was -0.56 (inactive).

Take GGCUGUGCAUUAUAUCCUUTT against Lhfpl1: the z-score was 1.2 (inactive).

For the sequence GGAUCCUUAAUCGAUACACTT against Gng3, the z-score is 2.38 (active).

Take GCAACUUGGCUACAAUUACTT against Dct: the z-score was 0.987 (inactive).

As to GGUAAUGAAGGAACUGGAUTT against S100a1, the z-score was 0.0105 (inactive).

In the case of GGACACCUACUUGGUAUUGTT against Epor, the z-score was -0.632 (inactive).

Regarding GGACUGCUGGGAGAACUUUTT against Zcchc3, the z-score is 0.76 (inactive).

GGUAAAGUGAACUGUACCUTT against Vstm5: the z-score was 0.843 (inactive).

Consider CCACAUGAUCCUAACUUUGTT against Pqbp1, for which the z-score was -0.157 (inactive).

On to GGAGAUGAUACAUAAUCUATT against Psmd12, for which the z-score is -0.0292 (inactive).

GGCAUUGAAGGAAGUGAUCTT against Psmg3: the z-score is -2.9 (active).

With GGCCCAUUCAGAUCAUCCATT against Vmn1r65, the z-score was -0.197 (inactive).

In the case of CCACGAAGAGCAAGAAAACTT against Gm5941, the z-score was -1.15 (inactive).

As to “GGUUUCCUUUGUCUGUUUUTT against 9530091C08Rik”, the z-score is -0.509 (inactive).

On to GGACUUGGAAGUAAUUUUCTT against C230071H18Rik, for which the z-score was 2.06 (active).

As for CCCUCUUAGUAACUGGCUCTT against Cdhr4, the z-score was -0.0846 (inactive).

On to GGAAAUGCUUCUGAGCUAGTT against Desi2, for which the z-score is 1.71 (inactive).

In the case of CCGAAAUUUUGAGUACUGUTT against Vmn1r67, the z-score was 0.285 (inactive).

Consider GGAAUCCUUGGACCUGAGGTT against Tnni3, for which the z-score was -2.11 (active).

Regarding GCAUACCUAGACUGAAAACTT against Rilpl2, the z-score was -0.477 (inactive).

With GGGAUGUGAGGGAAUUAACTT against B4galt3, the z-score is -1.03 (inactive).

As to GGAAGUCACCAUCAACCAGTT against Krt4, the z-score was 0.168 (inactive).

Turning to GGAUGAGAGUAAGAUCUCGTT against Vipr2, the z-score was -0.296 (inactive).

As to GCUCAAAUGUUCUAAAAGCTT against Acmsd, the z-score was -0.332 (inactive).

CCUCGGUCAGAUUCCUGAUTT against Phpt1: the z-score is 0.101 (inactive).

For the sequence GGUGUCAGAGGUAUUUUCATT against Bik, the z-score is -0.0455 (inactive).

In the case of GGGAAAUUUCUCUACAUCUTT against Npas1, the z-score is 2.2 (active).

Consider GCCAGGAGUACUGUAUAUATT against Spint1, for which the z-score is -0.366 (inactive).

In the case of GGACACAUGGAAGAGGAUUTT against Rnf139, the z-score is 0.513 (inactive).

For GGUGAGACUAUAAAGAUAATT against Piwil4, the z-score was 0.841 (inactive).

For GCUGUUGAUUGUAAGCAAUTT against Mtap, the z-score was 0.0958 (inactive).

For the sequence GCAGCUUCAAGAGAGCCAUTT against Rhbdl1, the z-score is -0.604 (inactive).

Consider GCCACUCACCUGUAGUUCUTT against BC049715, for which the z-score was 0.0758 (inactive).

For GGACUAUCUUUAUGAUGUGTT against Ush1c, the z-score was -0.164 (inactive).

For GGAGAUCUCCUCAGCCACATT against Gemin4, the z-score is -2.14 (active).

GGACCAUGAGAAAUUUAAUTT against Nr2f1: the z-score is 1.41 (inactive).

As for GGAUAGACUUGAUUCUUGGTT against Emid1, the z-score was 0.491 (inactive).

As for GGAUCCGUUUUGGUGGAAUTT against Enpp4, the z-score was 0.255 (inactive).

Consider GGAAAAGACUAACGAGCGGTT against Med11, for which the z-score was -0.703 (inactive).

With UAGGAGAUAUCUGCUACCGTT against Fbxw16, the z-score was -2.53 (active).

With GGAAGUGACCUGUCUGAAGTT against Gramd1a, the z-score was 0.641 (inactive).

GCUUCCAGUCAGUGGUUACTT against Rara: the z-score is 1.07 (inactive).

For GGUCAAUGAACAGCACCGGTT against Igfbp2, the z-score is 0.723 (inactive).

For GGAACUGCUCGACAAAGCUTT against Primpol, the z-score was -2.53 (active).

As for CCUAGUUGAAAAUUGGGAATT against Fuca2, the z-score is 0.354 (inactive).

As to GGCUGUGUAUUACUGCGCUTT against Vpreb2, the z-score was -0.236 (inactive).

Regarding GGGAAAACACAAAGAAGAATT against Angpt1, the z-score was 0.307 (inactive).

On to GCCUACACCAGUCCUUUGATT against Baiap2l1, for which the z-score was 0.509 (inactive).

As to GGUCUUACCUUUUGAAAAATT against Mtbp, the z-score was 0.0999 (inactive).

For CCUCCUAUUUGCUUCAUUUTT against Cytip, the z-score is -1.32 (inactive).

GGAGCUAAAGCUGCUGAUUTT against S100g: the z-score is -0.404 (inactive).

In the case of GGAGCACAAUUCAAAUUCATT against Zbtb6, the z-score is 2.06 (active).

Consider CGUCUAGGAAGGAAACAGGTT against Stk32a, for which the z-score is -1.54 (inactive).

As to GCUUAUGAGACUCAUUUAATT against Oser1, the z-score was 0.554 (inactive).

Consider GGAAAAGGCAAUCGUUUCUTT against Mtg2, for which the z-score was 0.278 (inactive).

In the case of GCUCAUUGCACUAAAAGACTT against Tnnt1, the z-score is -1.92 (inactive).

GGCCUUGGUGAAAAUGCAGTT against Plaat1: the z-score is -2.07 (active).

On to GCUAAGAAACUGGUCUCAUTT against Reg4, for which the z-score is -0.151 (inactive).

Consider CCUGAACACAAGUGCUGGUTT against Clec4a4, for which the z-score was -1.8 (inactive).

Turning to GGGUAACUAUUGGACUAACTT against Gabrq, the z-score is -0.262 (inactive).

“CCUAUUGAUUGUAUAUCCATT against Emc2”: the z-score was -0.429 (inactive).

On to GGAUGUGGUGGUAUUAGACTT against Phykpl, for which the z-score is 2.5 (active).

GGACCUAGAGGACUAUAAATT against P3h2: the z-score is 0.894 (inactive).

“GGUUAGUCGACAGAAACAATT against Poteg”: the z-score is -1.11 (inactive).

Take “CCAAGUUUAACAUCCAGGGTT against Pfkm”: the z-score is -0.126 (inactive).

Regarding GGAAUACGUAUACUUCAGCTT against Dipk1c, the z-score is 0.495 (inactive).

For CCUGUACAGUUGGAAACAUTT against Snrpd1, the z-score was -2.02 (active).

Consider GCUCUGAAAUGUCUCUCCATT against H2-D1, for which the z-score is -0.613 (inactive).

On to GGUUGUCGUCAACAAGAGCTT against Krt72, for which the z-score was 1.96 (inactive).

In the case of GGAAGAAGAGGAUGAGAUUTT against Clcn6, the z-score is -1.73 (inactive).

Take GGGAAUUUUGAAAAGGCUGTT against Nphp3: the z-score was 2.12 (active).

Turning to CGGUUAGACAGUGCACCAATT against Dnm1, the z-score is 0.4 (inactive).

As for GGGCAAGGAGACAGAAUUCTT against Fgf18, the z-score was 0.927 (inactive).

For the sequence GCUGUUUUGGUAGAUUUUGTT against Map3k8, the z-score was 0.0466 (inactive).

On to GGAAUGUGAGCUUAUCAUATT against Tlr1, for which the z-score was -0.965 (inactive).

Take GGACCAGUUAAAGUGGCAGTT against Oas1e: the z-score is -0.00736 (inactive).

Turning to GCUCUUGAUGUUUAGAGUUTT against Usp17lf, the z-score is 0.345 (inactive).

Take GGCAUAUCCUCCUUAUCCATT against Dazl: the z-score is -2.2 (active).

On to GCAAGCAGACUUGUCCUUCTT against Hnrnpc, for which the z-score was -0.155 (inactive).

For CCCAGUAUCAGACUAUCAUTT against Inpp4a, the z-score was -0.178 (inactive).

GCUUAAGGGAUAACAUAUUTT against Svs2: the z-score is -0.756 (inactive).

For GGUUCCACUAAUCUUUUUATT against Mark3, the z-score was 0.696 (inactive).

Turning to GCGAUGAGAUUGUUGCUGUTT against Ttc33, the z-score was 2.32 (active).

GGAAAUGUGGAGAGAAAAUTT against P2ry4: the z-score is 1.02 (inactive).

Take GGAGUUUCUGGAAUGCAGGTT against Sec22c: the z-score was 0.741 (inactive).

Take GGUUAGGUUGAUGAAUAAGTT against Eif4ebp2: the z-score is 2.46 (active).

Regarding GGCCGCAUACUGAUGAAAGTT against Scgn, the z-score is -0.395 (inactive).

Take GGAGUCUCCAAUGAAAUGUTT against Kcnma1: the z-score was -0.464 (inactive).

With AUGGUGCUGUUUUAUUUGUTT against Olfr671, the z-score was -0.807 (inactive).

With CGAUACCCAACUGUUGAAATT against Ap5m1, the z-score was 1.12 (inactive).
